Counter-ions that a name gives are not always drawn. ± gives the standard deviation of the averaged measurements.
What follows are compounds tested on Klebsiella pneumoniae NCTC-13439 (assay: percent growth inhibition of drug alone vs DMSO control; higher = more growth inhibition). Settings: antibiotic (0.125x MIC): none (0.1% DMSO); 7 µM.
With `CO[C@H]1/C=C/O[C@@]2(C)Oc3c(C)c(O)c4c(O)c(c5c(nc6cc(C)ccn65)c4c3C2=O)NC(=O)/C(C)=C\C=C\[C@H](C)[C@H](O)[C@@H](C)[C@@H](O)[C@@H](C)[C@H](OC(C)=O)[C@@H]1C` [Rifaximin] the “percent growth inhibition of drug alone” value was 1.28 ± 0.063%.
`OCCOCCN1CCN(C2=Nc3ccccc3Sc3ccccc32)CC1` [Quetiapine hemifumarate] was tested, and the “percent growth inhibition of drug alone” value was -15.6 ± 19%.
For `CC(=O)OC[C@H]1O[C@@H]([S-])[C@H](OC(C)=O)[C@@H](OC(C)=O)[C@@H]1OC(C)=O.CCP(CC)CC.[Au+]` [Auranofin], the “percent growth inhibition of drug alone” value was 9.98 ± 8.3%.
In the case of `CO[C@H]1/C=C/O[C@@]2(C)Oc3c(C)c(O)c4c(c3C2=O)C2=NC3(CCN(CC(C)C)CC3)NC2=C(NC(=O)/C(C)=C\C=C\[C@H](C)[C@H](O)[C@@H](C)[C@@H](O)[C@@H](C)[C@H](OC(C)=O)[C@@H]1C)C4=O` [Rifabutin], the “percent growth inhibition of drug alone” value is reported as 5.74 ± 2.1%.

Same assay, conditions: antibiotic (0.125x MIC): none (0.1% DMSO); 20 µM
For `O=c1[nH]c(=O)n([C@H]2C[C@H](O)[C@@H](CO)O2)cc1F` [Floxuridine], the “percent growth inhibition of drug alone” value was 99.63 ± 0.17%.
With `O=C(O)c1cn(-c2ccc(F)cc2)c2cc(N3CCNCC3)c(F)cc2c1=O` [Sarafloxacin] the “percent growth inhibition of drug alone” value was 98.4 ± 1.6%.
With `CN(C)c1ccc(O)c2c1C[C@H]1C[C@H]3[C@H](N(C)C)C(O)=C(C(N)=O)C(=O)[C@@]3(O)C(O)=C1C2=O` [Minocycline hydrochloride] the “percent growth inhibition of drug alone” value was 6.86 ± 3.9%.
For `CN[C@@H]1[C@@H](O[C@H]2O[C@H](CO)[C@@H](N)[C@H](O)[C@H]2O)OC2C[C@@H](N)[C@@H](O[C@H]3[C@H](O)[C@@H](O)[C@H](N)C[C@@H]3N)OC2[C@@H]1O` (stereo not given in full) [Apramycin], the “percent growth inhibition of drug alone” value was 88 ± 17%.
For `CC[C@H]1OC(=O)[C@H](C)[C@@H](O[C@H]2C[C@@](C)(OC)[C@@H](O)[C@H](C)O2)[C@H](C)[C@@H](O[C@@H]2O[C@H](C)C[C@H](N(C)C)[C@H]2O)[C@](C)(O)C[C@@H](C)CN(C)[C@H](C)[C@@H](O)[C@]1(C)O` [Azithromycin], the “percent growth inhibition of drug alone” value was 74.4 ± 19%.
With `O=C1OCCN1/N=C/c1ccc([N+](=O)[O-])o1` [Furazolidone] the “percent growth inhibition of drug alone” value was 49.8 ± 1.5%.
`NC[C@@H]1O[C@H](O[C@H]2[C@@H](O)[C@H](O[C@@H]3[C@@H](O)[C@H](N)C[C@H](N)[C@H]3O[C@H]3O[C@H](CO)[C@@H](O)[C@H](O)[C@H]3N)O[C@@H]2CO)[C@H](N)[C@@H](O)[C@@H]1O` [Paromomycin sulfate] was tested, and the “percent growth inhibition of drug alone” value was 43.7 ± 12%.
`CO[C@H]1/C=C/O[C@@]2(C)Oc3c(C)c(O)c4c(O)c(c(/C=N/N5CCN(C6CCCC6)CC5)c(O)c4c3C2=O)NC(=O)/C(C)=C\C=C\[C@H](C)[C@H](O)[C@@H](C)[C@@H](O)[C@@H](C)[C@H](OC(C)=O)[C@@H]1C` [Rifapentine] was tested, and the “percent growth inhibition of drug alone” value was 11.1 ± 17%.
In the case of `CO[C@H]1/C=C/O[C@@]2(C)Oc3c(C)c(O)c4c(O)c(c5c(nc6cc(C)ccn65)c4c3C2=O)NC(=O)/C(C)=C\C=C\[C@H](C)[C@H](O)[C@@H](C)[C@@H](O)[C@@H](C)[C@H](OC(C)=O)[C@@H]1C` [Rifaximin], the “percent growth inhibition of drug alone” value is reported as 17.5 ± 13%.
For `OCCOCCN1CCN(C2=Nc3ccccc3Sc3ccccc32)CC1` [Quetiapine hemifumarate], the “percent growth inhibition of drug alone” value was -5.29 ± 6.1%.
With `CC(=O)OC[C@H]1O[C@@H]([S-])[C@H](OC(C)=O)[C@@H](OC(C)=O)[C@@H]1OC(C)=O.CCP(CC)CC.[Au+]` [Auranofin] the “percent growth inhibition of drug alone” value was 22.6 ± 13%.

What follows are compounds tested on Escherichia coli ATCC BAA-2469 (assay: percent growth inhibition of drug + antibiotic vs DMSO control; higher = more growth inhibition). Settings: antibiotic (0.125x MIC): gentamicin; 7 µM.
Procedure: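 Prestwick drugs tested at 20 uM and 7 uM with an antibiotic at 0.125x MIC (16 mg/L when MIC >128 mg/L) against E. coli ATCC BAA-2469 (NDM-1) in CAMHB, 384-well plates, duplicate runs. Percent growth inhibition was computed from OD600 (24 h minus 0 h) relative to DMSO wells. Drug + DMSO-only wells are also given. […]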
For `Oc1c(Cl)cc(Cl)c(Cl)c1Cc1c(O)c(Cl)cc(Cl)c1Cl` [Hexachlorophene], the percent growth inhibition was 21.4 ± 16%.
For `Cc1c(N(C)C)c(=O)n(-c2ccccc2)n1C` [Amidopyrine], the percent growth inhibition was 0.636 ± 5.5%.
For `CC(=O)c1ccc2c(c1)N(CCCN1CCC(CCO)CC1)c1ccccc1S2` [Piperacetazine], the percent growth inhibition was 2.86 ± 2.4%.
Compound `CCOC(=O)c1ccc(N)cc1` [Benzocaine] has a percent growth inhibition of 0.573 ± 3.1%.

The compounds below were run on Klebsiella pneumoniae KPC-119 in the same assay as above. Settings: antibiotic (0.125x MIC): colistin; 7 µM.
In the case of `Oc1c(Cl)cc(Cl)c(Cl)c1Cc1c(O)c(Cl)cc(Cl)c1Cl` [Hexachlorophene], the percent growth inhibition is reported as 4.52 ± 2.5%.
With `CN(C)c1ccc(O)c2c1C[C@H]1C[C@H]3[C@H](N(C)C)C(O)=C(C(N)=O)C(=O)[C@@]3(O)C(O)=C1C2=O` [Minocycline hydrochloride] the percent growth inhibition was 97.33 ± 0.15%.
For `CC(C)Nc1cccnc1N1CCN(C(=O)c2cc3cc(NS(C)(=O)=O)ccc3[nH]2)CC1` [Delavirdine], the percent growth inhibition was -6.39 ± 0.99%.
`CC[C@H]1OC(=O)[C@H](C)[C@@H](O[C@H]2C[C@@](C)(OC)[C@@H](O)[C@H](C)O2)[C@H](C)[C@@H](O[C@@H]2O[C@H](C)C[C@H](N(C)C)[C@H]2O)[C@](C)(O)C[C@@H](C)CN(C)[C@H](C)[C@@H](O)[C@]1(C)O` [Azithromycin] gave a percent growth inhibition of 40.9 ± 12%.
For `O=C1OCCN1/N=C/c1ccc([N+](=O)[O-])o1` [Furazolidone], the percent growth inhibition was 96.1 ± 7%.
In the case of `NC[C@@H]1O[C@H](O[C@H]2[C@@H](O)[C@H](O[C@@H]3[C@@H](O)[C@H](N)C[C@H](N)[C@H]3O[C@H]3O[C@H](CO)[C@@H](O)[C@H](O)[C@H]3N)O[C@@H]2CO)[C@H](N)[C@@H](O)[C@@H]1O` [Paromomycin sulfate], the percent growth inhibition is reported as 12.7 ± 6.7%.
Work on `CO[C@H]1/C=C/O[C@@]2(C)Oc3c(C)c(O)c4c(O)c(c5c(nc6cc(C)ccn65)c4c3C2=O)NC(=O)/C(C)=C\C=C\[C@H](C)[C@H](O)[C@@H](C)[C@@H](O)[C@@H](C)[C@H](OC(C)=O)[C@@H]1C` [Rifaximin] yielded a percent growth inhibition of 99.23 ± 0.84%.
`CCOC(=O)OC(C)OC(=O)[C@@H]1N2C(=O)[C@@H](NC(=O)[C@H](N)c3ccccc3)[C@H]2SC1(C)C` (stereo not given in full) [Bacampicillin hydrochloride] gave a percent growth inhibition of -4.19 ± 0.78%.
`CCC[C@@H]1C[C@@H](C(=O)N[C@@H]([C@H]2O[C@H](SC)[C@H](O)[C@@H](O)[C@H]2O)[C@H](C)Cl)N(C)C1` [Clindamycin hydrochloride] showed a percent growth inhibition of 44.3 ± 4.1%.
With `CC(=O)OC[C@H]1O[C@@H]([S-])[C@H](OC(C)=O)[C@@H](OC(C)=O)[C@@H]1OC(C)=O.CCP(CC)CC.[Au+]` [Auranofin] the percent growth inhibition was 101 ± 3.5%.
`CO[C@H]1/C=C/O[C@@]2(C)Oc3c(C)c(O)c4c(c3C2=O)C2=NC3(CCN(CC(C)C)CC3)NC2=C(NC(=O)/C(C)=C\C=C\[C@H](C)[C@H](O)[C@@H](C)[C@@H](O)[C@@H](C)[C@H](OC(C)=O)[C@@H]1C)C4=O` [Rifabutin] was tested, and the percent growth inhibition was 97.8 ± 1.9%.

— the supplement of paper PMC6658780
